# Data reported in publication PMC5540273 (PLoS ONE, 2017).
# Assays:
# Conditions in all cases: concentration: 1 μM, replicates: in singlicate; n = 1
# RIPK4 = system: RIPK4
# RIPK5 = system: RIPK5
# ROCK1 = system: ROCK1
# ROCK2 = system: ROCK2
# ROS1 = system: ROS1
# [1] = system: RPS6KA4(Kin.Dom.1-N-terminal)
# [2] = system: RPS6KA4(Kin.Dom.2-C-terminal)
# [3] = system: RPS6KA5(Kin.Dom.1-N-terminal)
# [4] = system: RPS6KA5(Kin.Dom.2-C-terminal)
# [5] = system: T1, RSK1(Kin.Dom.1-N-terminal)
# T1 construct: gene RPS6KA1
# 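Also: KINOMEscan kinase panel screen.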
Structure (SMILES),%Inh (RIPK4) [%],%Inh (RIPK5) [%],%Inh (ROCK1) [%],%Inh (ROCK2) [%],%Inh (ROS1) [%],%Inh [1] [%],%Inh [2] [%],%Inh [3] [%],%Inh [4] [%],%Inh [5] [%]
Cc1ccc(NC(=O)Nc2ccc(Cl)cc2)cc1-c1ccc(C(=O)Nc2ccncc2)cc1 [GSK1398472],28,6,4,0,0,7,0,17,0,27
CSc1ccc(-c2nc3n(c2-c2ccncc2)CCC3)cc1 [SKF-105561],13,17,23,0,6,6,10,5,0,0
Cn1cncc1-c1cc2c(Nc3ccc(OCc4ccccc4)cc3)ncnc2cn1 [GW281179],8,0,82,74,13,9,0,11,0,30
CCn1c(-c2ccccc2)nc2cnccc21 [SB-733416],41,5,9,0,7,0,0,3,0,0
Cl.Cl.Cl.N#Cc1ccc(CCNc2nccc(-c3cccc(CN4CCNCC4)c3)n2)cc1 [GSK2137462],0,19,33,41,6,0,0,19,5,10
Nc1ncnc2occ(-c3ccc4c(c3)CCN4C(=O)Cc3cc(F)ccc3F)c12 [GSK2645446],0,12,12,11,2,14,0,2,1,0
Nc1nccc(-c2c(-c3ccc(F)cc3)ncn2C2CCN(Cc3ccccc3)CC2)n1 [SB-219980],7,34,34,0,10,0,0,0,0,0
Fc1ccc(-c2nc[nH]c2-c2ccncc2)cc1 [SB-217360],0,31,0,26,5,0,0,0,19,0
Fc1ccc(-c2nn3cccc(F)c3c2-c2ccncc2)cc1 [GW475620],0,50,22,0,0,38,0,33,0,0
CNCc1ccc2nc(NC(=O)c3ccc(C(C)(C)C)cc3)cn2c1,14,11,5,13,9,9,9,0,0,0
CN1c2ccc(-c3ccc(C(N)=O)cc3)cc2-c2[nH]ncc2S1(=O)=O,0,0,0,11,0,17,26,0,0,0
CNc1nc(-c2ccc3c(N)n[nH]c3c2)cc(N2C[C@@H](C(=O)NC3CCCCC3)OC[C@H]2C)n1 [GSK2375584],11,1,23,26,19,16,0,25,24,11
O=C(Nc1n[nH]c2cc(-c3ccsc3)ccc12)C1CC1 [SB-732932],35,8,7,0,0,12,17,0,13,26
COc1ccc(Nc2nccc(NCCNC(=O)Nc3cc(C)ccc3C)n2)cc1 [GSK1379899],6,0,6,14,5,8,0,49,0,0
Cc1c(Cn2c(C)c(C)n3c(=O)cc(N4CCOCC4)nc23)cccc1C(F)(F)F [GSK2328680],0,67,11,10,19,1,0,16,0,0
CC(C)c1cc(-c2ccc3c(N)n[nH]c3c2)nc(N)n1 [GSK2250882],4,0,28,20,23,13,3,0,25,14
Fc1ccc(-c2nc3n(c2-c2ccncc2)CCS3)cc1 [GI98581],0,0,11,0,3,35,0,10,0,0

Structure (SMILES),%Inh (RIPK4) [%],%Inh (RIPK5) [%],%Inh (ROCK1) [%],%Inh (ROCK2) [%],%Inh (ROS1) [%],%Inh [1] [%],%Inh [2] [%],%Inh [3] [%],%Inh [4] [%],%Inh [5] [%]
COc1ccc2cc(-c3nc(-c4ccccc4C(C)C)[nH]c3-c3ccncc3)ccc2c1 [SB-660566],25,4,35,0,0,6,0,4,0,42
FC(F)(F)c1ccccc1-c1cc(-c2c[nH]nc2-c2ccccn2)ccn1 [GW679396],0,0,9,14,6,18,0,24,0,6
COc1cccc(CNC(=O)NC2CCN(c3ccnc(Nc4ccc(F)cc4)n3)C2)c1 (stereo not shown) [GSK1379723],20,10,0,0,0,0,0,7,36,2
COc1ccc(-c2coc3ccc(-c4nnc(C)o4)cc23)cc1,0,0,0,0,0,13,0,4,4,0
Nc1cccc(-c2ccc3c(N)n[nH]c3c2)n1 [GSK2192730],41,0,0,0,0,0,0,0,4,24
Cc1ccc(NC(=O)c2ccc(Cl)cc2)cc1-c1ccc(C(=O)Nc2ccncc2)cc1 [GSK1398467],9,0,0,17,8,13,0,17,49,10
Cc1ccccc1-c1cc(-c2c[nH]nc2-c2ccccn2)ccn1 [GW680061],0,0,0,3,0,5,0,4,0,5
O=c1cc(N2CCOCC2)nc2n(Cc3ccccc3F)ccn12 [GSK2297428],0,0,0,0,47,5,0,8,0,5
Cc1ccccc1Cn1ccn2c(=O)cc(N3CCOCC3)nc12 [GSK2269905],0,0,0,0,0,23,0,12,0,25
O=C1NC(=O)C(c2ccc(Cl)cc2)=C1Nc1ccc(O)cc1 [SB-340867],0,0,0,0,0,0,0,0,0,9
Cc1ccc(-c2nc(Nc3ccncc3)c3ccccc3n2)s1 [GSK189015],20,6,0,0,0,18,0,23,0,0
CS(=O)(=O)CCNCc1nc(-c2ccc3ncnc(Nc4ccc5c(cnn5Cc5ccccc5)c4)c3c2)cs1.Cl.Cl [GW569716],3,0,47,33,0,23,0,9,7,8
Cc1ccc(NC(=O)Nc2ccccc2F)cc1-c1ccc(C(=O)Nc2ccncc2)cc1 [GSK1398477],30,6,26,0,3,20,0,34,0,23
COc1ccc(CSc2nnc(-c3ccc4ncsc4c3)o2)cc1C(F)(F)F,0,0,11,0,0,0,5,17,10,0
COC(=O)c1cccc(NC(=O)NC2CCN(c3ccnc(Nc4ccc(F)cc4)n3)C2)c1 (stereo not shown) [GSK1379725],18,0,0,0,0,0,0,0,16,8
CCCCc1nn2ncccc2c1-c1ccnc(NC2CC2)n1 [GW684374],7,5,0,0,8,0,0,0,11,7
COc1ccc(Nc2nccc(N3CCC(NC(=O)c4cc5ccccc5s4)C3)n2)cc1 (stereo not shown) [GSK1379738],20,7,8,21,0,15,0,0,0,22
